Records with an inconclusive call do not appear. Unmarked numbers belong to inactive results. Active and inactive are the calls of the source. The call rests on the fitted dose curve; in most records, active means well fitted cell-killing curve with a large enough effect; inconclusive means small, poorly fitted or top-dose-only effect, or effect the other way; inactive means no such curve, though single readings can be large or run the other way.
Columns and labels:
[1] = Quantitative High-Throughput drug screen in 47 multiple myeloma cell lines against the NCATS MIPE library collection: MM1R_ATCC cell viability assay (AID 1918981); further: nearly all actives have a fitted effect of over 35% in size
In short: (§1)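 Readout: median RLU from CellTiter-Glo after 5 min at room temperature. Preceding step was 48 h drug treatment of 500 cells/well at 37 °C, 5% CO2, with DMSO-only and media-only control wells.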

[2] = Quantitative High-Throughput drug screen in 47 multiple myeloma cell lines against the NCATS MIPE library collection: LP1_DSMZ cell viability assay (AID 1918982); further: nearly all actives have a fitted effect of over 35% in size
In short: as §1

[3] = Quantitative High-Throughput drug screen in 47 multiple myeloma cell lines against the NCATS MIPE library collection: KMS28PE_JCRB cell viability assay (AID 1918983); further: nearly all actives have a fitted effect of over 35% in size
In short: as §1

[4] = Quantitative High-Throughput drug screen in 47 multiple myeloma cell lines against the NCATS MIPE library collection: L363_DSMZ cell viability assay (AID 1918984); conditions: L363 myeloma viability, CellTiter-Glo ATP luminescence, 48 h; viability (% of control): at 45.8 µM (top of the series); further: nearly all actives have a fitted effect of over 40% in size
In short: as §1

[5] = Quantitative High-Throughput drug screen in 47 multiple myeloma cell lines against the NCATS MIPE library collection: KMS34_JCRB cell viability assay (AID 1918985); further: nearly all actives have a fitted effect of over 40% in size
In short: as §1

[6] = Quantitative High-Throughput drug screen in 47 multiple myeloma cell lines against the NCATS MIPE library collection: OCIMY5_PLB cell viability assay (AID 1918988); further: nearly all actives have a fitted effect of over 65% in size
In short: as §1

[7] = Quantitative High-Throughput drug screen in 47 multiple myeloma cell lines against the NCATS MIPE library collection: SKMM1_PLB cell viability assay (AID 1919863); conditions: SKMM1 myeloma viability, CellTiter-Glo ATP, 48 h; viability: active compounds read low; further: nearly all actives have a fitted effect of over 35% in size
In short: as §1

[8] = Quantitative High-Throughput drug screen in 47 multiple myeloma cell lines against the NCATS MIPE library collection: U266_ATCC cell viability assay (AID 1919864); further: nearly all actives have a fitted effect of over 35% in size;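 on viability (% of DMSO control): 0% = media-only wells without cells and 100% = DMSO-only wells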
In short: as §1

[9] = Quantitative High-Throughput drug screen in 47 multiple myeloma cell lines against the NCATS MIPE library collection: XG6_PLB cell viability assay (AID 1919865); further: nearly all actives have a fitted effect of over 40% in size;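 on viability (% of control): 100% = DMSO-only wells and 0% = media-only wells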
In short: as §1

[10] = Quantitative High-Throughput drug screen in 47 multiple myeloma cell lines against the NCATS MIPE library collection: XG1_PLB cell viability assay (AID 1919866); further: nearly all actives have a fitted effect of over 35% in size
In short: as §1

[11] = Quantitative High-Throughput drug screen in 47 multiple myeloma cell lines against the NCATS MIPE library collection: UTMC2_PLB cell viability assay (AID 1919868); conditions: CellTiter-Glo ATP luminescence, 48 h; viability (% of DMSO control): at 45.8 µM (top of the series); further: nearly all actives have a fitted effect of over 55% in size;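 on viability (% of DMSO control): 100% = DMSO-only wells and 0% = media-only wells without cells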
In short: as §1

[12] = Quantitative High-Throughput drug screen in 47 multiple myeloma cell lines against the NCATS MIPE library collection: PE2_PLB cell viability assay (AID 1919869); further: nearly all actives have a fitted effect of over 35% in size;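 on viability (% of control): 100% = DMSO-only wells and 0% = cell-free media-only wells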
In short: as §1

[13] = Quantitative High-Throughput drug screen in 47 multiple myeloma cell lines against the NCATS MIPE library collection: RPMI8226_ATCC cell viability assay (AID 1919871); further: nearly all actives have a fitted effect of over 30% in size
In short: as §1

[14] = Quantitative High-Throughput drug screen in 47 multiple myeloma cell lines against the NCATS MIPE library collection: OPM2_DSMZ cell viability assay (AID 1919872); further: nearly all actives have a fitted effect of over 30% in size
In short: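 Relative luminescence from CellTiter-Glo served as the viability signal, referenced to DMSO-treated (100%) and cell-free medium (0%) controls. Treatment lasted 48 hours at 37C with 500 cells per well.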

[15] = Quantitative High-Throughput drug screen in 47 multiple myeloma cell lines against the NCATS MIPE library collection: OPM1_PLB cell viability assay (AID 1918989); further: nearly all actives have a fitted effect of over 40% in size;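 on viability (% of control): 100% = DMSO-only wells and 0% = media-only wells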
In short: as §1

[16] = Quantitative High-Throughput drug screen in 47 multiple myeloma cell lines against the NCATS MIPE library collection: KMS11_JCRBsus cell viability assay (AID 1919873); further: nearly all actives have a fitted effect of over 50% in size;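 on viability (% of control): 100% = DMSO-only wells and 0% = media-only wells without cells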
In short: as §1

[17] = Quantitative High-Throughput drug screen in 47 multiple myeloma cell lines against the NCATS MIPE library collection: KMS28BM_JCRB cell viability assay (AID 1919874); further: nearly all actives have a fitted effect of over 35% in size
In short: as §1

[18] = Quantitative High-Throughput drug screen in 47 multiple myeloma cell lines against the NCATS MIPE library collection: PCM6_Riken cell viability assay (AID 1919870); further: nearly all actives have a fitted effect of over 30% in size;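 on viability (% of control): 100% = DMSO-only wells and 0% = media-only wells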
In short: as §1

[19] = Quantitative High-Throughput drug screen in 47 multiple myeloma cell lines against the NCATS MIPE library collection: OCIMY7_PLB cell viability assay (AID 1918987); conditions: OCI-MY7 myeloma viability, CellTiter-Glo ATP, 48 h; viability (% of DMSO): at 45.8 µM (top of the series); further: nearly all actives have a fitted effect of over 65% in size
In short: as §1

[20] = Quantitative High-Throughput drug screen in 47 multiple myeloma cell lines against the NCATS MIPE library collection: VP6_DJ cell viability assay (AID 1919867); further: nearly all actives have a fitted effect of over 40% in size
In short: as §1
Potency means the concentration at half of the fitted maximal effect.

O=C(O)CCC=CCC[C@@H]1[C@H](N2CCCCC2)[C@@H](O)C[C@@H]1OCc1ccc(-c2ccccc2)cc1
Potency [1]: inactive | Potency [2]: inactive | Potency [3]: inactive | Potency [4]: inactive | Potency [5]: inactive | Potency [6]: inactive | viability [7]: 114% | Potency [8]: inactive | Potency [9]: inactive | Potency [10]: inactive | Potency [11]: inactive | Potency [12]: inactive | Potency [13]: inactive | Potency [14]: inactive

O=C(O)C1=NC(C(=O)O)CC(C=CN2c3cc(O)c(OC4OC(CO)C(O)C(O)C4O)cc3CC2C(=O)O)=C1 (configuration not stated)
Potency [1]: inactive | Potency [2]: inactive | Potency [3]: inactive | Potency [4]: inactive | Potency [15]: inactive | viability [7]: 117% | Potency [10]: inactive | Potency [12]: inactive | Potency [13]: inactive | Potency [16]: inactive

COc1ccc(-c2nc3ccc(C4=NNC(=O)CC4C)cc3[nH]2)cc1 (configuration not stated)
Potency [1]: inactive | Potency [2]: inactive | Potency [3]: inactive | Potency [4]: inactive | Potency [5]: inactive | Potency [6]: inactive | viability [7]: 101% | Potency [9]: inactive | Potency [12]: inactive | Potency [13]: inactive | Potency [14]: inactive | Potency [16]: inactive | Potency [17]: inactive

CCCCC(F)(F)[C@@]1(O)CC[C@H]2[C@H](CC(=O)[C@@H]2CCCCCCC(=O)O)O1
Potency [1]: inactive | Potency [2]: inactive | Potency [3]: inactive | Potency [4]: inactive | Potency [6]: 0.235 µM (active) | Potency [15]: inactive | viability [7]: 97.7% | Potency [8]: inactive | Potency [10]: inactive | Potency [12]: inactive | Potency [18]: inactive | Potency [14]: inactive | Potency [16]: inactive | Potency [17]: inactive

CC[C@]1(O)C[C@H]2CN(CCC3=c4ccccc4=N[C]3[C@@](C(=O)OC)(c3cc4c(cc3OC)N(C)[C@H]3[C@@](O)(C(N)=O)[C@H](O)[C@]5(CC)C=CCN6CC[C@]43[C@@H]65)C2)C1
Potency [1]: 0.0662 µM (active) | Potency [2]: 0.0083 µM (active) | Potency [3]: 0.0023 µM (active) | Potency [4]: 132 nM (active) | Potency [5]: 5.3 nM (active) | Potency [19]: 66.2 nM (active) | Potency [7]: 0.0148 µM (active) | Potency [8]: 0.0935 µM (active) | Potency [9]: inactive | Potency [11]: 5.3 nM (active) | Potency [13]: 0.132 µM (active) | Potency [14]: 7.4 nM (active)

COC(=O)Nc1ccc(-c2nc(N3CCOCC3)c3cnn(C4CCN(C(=O)OC)CC4)c3n2)cc1
Potency [1]: 0.743 µM (active) | Potency [2]: 0.235 µM (active) | Potency [3]: 1.18 µM (active) | Potency [4]: 93.5 nM (active) | Potency [5]: 1050 nM (active) | Potency [19]: 23.5 nM (active) | Potency [6]: 1.18 µM (active) | Potency [15]: 0.372 µM (active) | Potency [7]: 11.8 µM (active) | Potency [8]: 1.32 µM (active) | Potency [20]: 0.148 µM (active) | Potency [11]: 59 nM (active) | Potency [12]: 0.332 µM (active) | Potency [18]: 1.87 µM (active) | Potency [13]: 0.332 µM (active) | Potency [14]: 2350 nM (active) | Potency [17]: 590 nM (active)

CN1C(=O)C(Cc2c[nH]c3ccccc23)NC1=S (configuration not stated)
Potency [1]: inactive | Potency [2]: inactive | Potency [3]: inactive | Potency [4]: inactive | Potency [5]: inactive | Potency [7]: 0.418 µM (active) | Potency [8]: 5.9 µM (active) | Potency [9]: inactive | Potency [10]: inactive | Potency [20]: 7.43 µM (active) | Potency [12]: inactive | Potency [18]: 3.72 µM (active) | Potency [13]: inactive | Potency [14]: inactive | Potency [17]: inactive

CS(=O)(=O)c1ccc(C2=C(c3ccccc3)C(=O)OC2)cc1
Potency [1]: inactive | Potency [2]: inactive | Potency [3]: inactive | Potency [4]: inactive | Potency [5]: inactive | viability [7]: 152% | Potency [9]: inactive | Potency [11]: inactive | Potency [13]: inactive | Potency [14]: inactive | Potency [16]: inactive | Potency [17]: inactive

O=S(=O)(NCCNCC=Cc1ccc(Br)cc1)c1cccc2cnccc12
Potency [1]: 20.9 µM (active) | Potency [2]: 7.43 µM (active) | Potency [3]: 18.7 µM (active) | Potency [4]: 2960 nM (active) | Potency [19]: 23500 nM (active) | Potency [6]: 14.8 µM (active) | Potency [7]: 18.7 µM (active) | Potency [8]: 20.9 µM (active) | Potency [9]: 2.64 µM (active) | Potency [10]: 5.26 µM (active) | Potency [20]: 5.26 µM (active) | Potency [12]: 16.6 µM (active) | Potency [18]: 16.6 µM (active) | Potency [13]: 20.9 µM (active) | Potency [16]: 16.6 µM (active) | Potency [17]: 16600 nM (active)

O=C(CCCN1CCN(c2ccc(F)cc2)CC1)NC1c2ccccc2CSc2ccccc21 (configuration not stated)
Potency [1]: 18.7 µM (active) | Potency [2]: 2.96 µM (active) | Potency [3]: 11.8 µM (active) | Potency [4]: 4690 nM (active) | Potency [6]: 16.6 µM (active) | Potency [15]: 10.5 µM (active) | Potency [7]: 5.9 µM (active) | Potency [8]: 20.9 µM (active) | Potency [9]: 14.8 µM (active) | Potency [10]: 11.8 µM (active) | Potency [20]: 7.43 µM (active) | Potency [12]: 13.2 µM (active) | Potency [18]: 14.8 µM (active) | Potency [16]: 10.5 µM (active)

CN1CCN(c2cccc(Nc3nc4c(-c5ccc(S(C)(=O)=O)cc5)cccn4n3)c2)CC1
Potency [1]: 16.6 µM (active) | Potency [2]: 14.8 µM (active) | Potency [3]: 16.6 µM (active) | Potency [4]: 3320 nM (active) | Potency [19]: 743 nM (active) | Potency [6]: 4.69 µM (active) | Potency [15]: 2.35 µM (active) | Potency [7]: 18.7 µM (active) | Potency [8]: 3.32 µM (active) | Potency [9]: 0.833 µM (active) | Potency [20]: 0.743 µM (active) | Potency [12]: 1.05 µM (active) | Potency [18]: 7.43 µM (active) | Potency [13]: 9.35 µM (active) | Potency [17]: 743 nM (active)

CN[C@H]1[C@@H](O[C@@H]2[C@H](O[C@@H]3[C@@H](O)[C@@H](O)[C@@H](N=C(N)N)[C@@H](O)[C@@H]3N=C(N)N)O[C@H](C)[C@@]2(O)C=O)O[C@@H](CO)[C@@H](O)[C@H]1O
Potency [1]: inactive | Potency [2]: inactive | Potency [3]: inactive | Potency [4]: 5.3 nM (active) | Potency [5]: inactive | Potency [15]: inactive | Potency [7]: 0.946 µM (active) | Potency [8]: inactive | Potency [9]: inactive | Potency [10]: inactive | Potency [12]: inactive | Potency [18]: inactive | Potency [13]: inactive | Potency [14]: inactive | Potency [16]: inactive
